Data on 13 molecules can be found in PubChem BioAssay (NCATS).

Test [1] can be described thus: qHTS Assay for Lipid Storage Modulators (AID 1519; calls by dose curve; as to activity change, negative = inhibition: % is scaled to controls: 0 for no effect and ±100 for the full control effect). To be noted: Drosophila S3 cells, BODIPY lipid droplet/cell ratio, laser cytometry, cells loaded with oleic acid. In short, it runs like this:
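Cells seeded at 5,000 per well were treated with compounds over a concentration series and loaded with oleic acid (400 uM, as added). Lipid droplet fluorescence (488 nm excitation, 500-530 nm channel) was read by laser-scanning cytometry and normalized to 20 uM Triacsin C.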

Test [2] deals with Alpha-galactosidase A (Homo sapiens) (UniProt P06280). Description: Counterscreen for Glucocerebrosidase Inhibitors: qHTS Assay for Human alpha-Galactosidase at pH 4.5 (AID 992). Also: 0% is about no effect. In short, it runs like this:
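Each compound is preincubated briefly with 2 nM enzyme before substrate addition (80 uM); plates then sit 20 min at ambient temperature, are quenched with 1M NaOH/1M glycine, and read fluorometrically.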
For orientation: The purpose of a counterscreen is to sort out artefacts and off-target activity.

Test [3] has as its target alpha-glucosidase (Oryza sativa, rice) (UniProt Q653V4). Description: Counterscreen for Glucocerebrosidase Inhibitors: qHTS Assay for Rice alpha-Glucosidase at pH 5.0 (AID 997).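 Also: 0% = full activity with enzyme and -100% = basal without enzyme.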 In short, it runs like this: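 Endpoint fluorogenic assay at pH 5.0: compounds (0.7 nM to 77 uM) titrated against 4 nM rice enzyme and 400 uM 4-MU-alpha-glucoside for 20 min at room temperature; NaOH/glycine stop, read ex 365/em 440 nm, Hill-fitted AC50.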

The target in test [4] is DNA repair nuclease/redox regulator APEX1 (Homo sapiens) (UniProt P27695). Description: qHTS Validation Assay for Inhibitors of the Human Apurinic/apyrimidinic Endonuclease 1 (APE1) (AID 1705;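 also: TAMRA fluorescence gain over two minutes as APE1 cuts a quenched THF abasic duplex; % is scaled to controls: 0 for no effect and ±100 for the full control effect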). In short, it runs like this: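 qHTS, 1536-well. APE1 + cpd 15 min RT → 50 nM TAMRA/BHQ-2 THF-abasic dsDNA substrate → kinetic fluorescence, 3 reads/60 s; delta(read3−read1) = reaction progress. No-enzyme buffer = negative control.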
Chain of DNA repair nuclease/redox regulator APEX1 (Homo sapiens) (P27695 whole entry, looked up): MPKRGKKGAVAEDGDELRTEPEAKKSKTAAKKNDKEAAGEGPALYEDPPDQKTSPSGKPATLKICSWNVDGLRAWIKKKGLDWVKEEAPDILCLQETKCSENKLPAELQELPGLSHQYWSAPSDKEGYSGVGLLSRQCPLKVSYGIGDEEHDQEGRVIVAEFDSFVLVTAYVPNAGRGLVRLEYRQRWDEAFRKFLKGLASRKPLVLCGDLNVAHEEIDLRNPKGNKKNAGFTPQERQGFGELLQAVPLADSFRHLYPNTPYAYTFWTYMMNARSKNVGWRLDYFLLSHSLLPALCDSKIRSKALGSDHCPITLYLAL

Test [5] is described as follows: Counterscreen for APE1 Inhibitors: Fluorescent Dye Displacement Validation Assay (AID 1707).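 Also: plate controls were ThO with dsDNA and no compound for no effect and ThO without dsDNA for full effect.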 In short, it runs like this: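 Loss of Thiazole Orange fluorescence marks promiscuous DNA binders. The dye (250 nM) is mixed with 50 nM abasic-site dsDNA in pH7.5 Tris buffer containing MgCl2, then compounds are added and emission is read once.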
Test [6] in a line: Cell Viability - LYMP2-007 (AID 979).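 Also: cells exposed to compound for 24 h before reading; 0% = DMSO only and the negative end = 92 µM tetraoctylammonium bromide; nearly all actives have a fitted effect of over 60% in size.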 In short, it runs like this:
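Cells are seeded at 2500 per well and rested 5 hr. Compounds are then added over a concentration series for 24 hr at 37 C. CellTiter-Glo is added for 30 min at room temperature before luminescence reading.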

A short description of test [7]: Cell Viability - LYMP2-008 (AID 980).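 Also: cells exposed to compound for 24 h at 37 °C; % is scaled to controls: 0 for no effect and ±100 for the full control effect; nearly all actives have a fitted effect of over 60% in size.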 In short, it runs like this:
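Cells seeded at 2500/well and rested 5 hr at 37 C; compounds added over a concentration range and incubated 24 hr at 37 C; CellTiter-Glo added, 30 min at room temperature; luminescence read and AC50 fitted with Hill model.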

A short description of test [8]: Cell Viability - LYMP2-010 (AID 981).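 Also: cells exposed to compound for 24 hours at 37 °C; % is scaled to controls: 0 for no effect and ±100 for the full control effect; nearly all actives have a fitted effect of over 55% in size.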 In short, it runs like this: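 Steps: seed 2500 LYMP2-010 cells per well; incubate 5 hr at 37 C; add compound; incubate 24 hr at 37 C; add CellTiter-Glo, wait 30 min at room temperature; read luminescence. Concentration-response fitted to Hill equation for AC50.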
Test [9] is described as follows: Cell Viability - LYMP2-012 (AID 982).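 Also: cellular ATP by luciferase luminescence where a drop means cytotoxicity; cells exposed to compound for one day before reading; 0% = DMSO only and full loss = 92 µM tetraoctylammonium bromide; nearly all actives have a fitted effect of over 55% in size.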
Test [10] is described as follows: Cell Viability - LYMP2-014 (AID 983).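 Also: cells exposed to compound for 24 h at 37 °C; plate controls were DMSO only for no effect and 92 µM tetraoctylammonium bromide for full effect; nearly all actives have a fitted effect of over 50% in size.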 In short, it runs like this:
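Cells are plated at 2500/well and left 5 hr at 37 C. Compounds are added across a concentration range and incubated 24 hr at 37 C in complete medium. CellTiter-Glo is added, and luminescence is read after 30 min at room temperature.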

The nature of test [11]: Cell Viability - LYMP2-016 (AID 984).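 Also: cells exposed to compound for 24 hours at 37 °C; % is scaled to controls: 0 for no effect and ±100 for the full control effect; nearly all actives have a fitted effect of over 55% in size.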 In short, it runs like this:
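Cells were seeded at 2500 per well and rested 5 hr before a 24 hr compound exposure at 37 C. Viability was then gauged as cellular ATP by luciferase luminescence, with AC50 values fitted to the Hill equation.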

Test [12] in a line: Cell Viability - LYMP2-018 (AID 985).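 Also: plate controls were DMSO only for no effect and tetraoctylammonium bromide at 92 µM for full effect; nearly all actives have a fitted effect of over 50% in size.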 In short, it runs like this: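 Seed 2500 lymphoblastoid cells per well, incubate 5 hr at 37 C, add compound and incubate 24 hr at 37 C, add CellTiter-Glo, wait 30 min at room temperature, then read luminescence.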
Test [13] in a line: Cell Viability - LYMP2-020 (AID 986).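 Also: cells exposed to compound for 24 h at 37 °C; plate controls were DMSO only for no effect and tetraoctylammonium bromide at 92 µM for full effect; nearly all actives have a fitted effect of over 55% in size.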 In short, it runs like this: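 Seed 2500 cells per well and incubate 5 hr at 37 C. Add compounds at a concentration series and incubate 24 hr at 37 C. Add CellTiter-Glo, wait 30 min at RT, read luminescence, and fit a Hill curve for AC50.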
Test [14] can be described thus: Cell Viability - LYMP2-022 (AID 987). In short, it runs like this: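 Cells were seeded at 2500 per well, rested 5 hr at 37 C, and treated with titrated compounds for 24 hr at 37 C. Cellular ATP was then quantified by luciferase luminescence, and AC50 values were derived from Hill-modelled concentration-response curves.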
A short description of test [15]: Cell Viability - LYMP2-024 (AID 988).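 Also: plate controls were DMSO only for no effect and 92 µM tetraoctylammonium bromide for full effect; nearly all actives have a fitted effect of over 60% in size.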 In short, it runs like this: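 qHTS cytotoxicity, human lymphoblastoid line, complete medium; 24 h cpd treatment, 37 C; CellTiter-Glo ATP luminescence readout; tetraoctylammonium bromide positive control; AC50 via Hill fit.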
A short description of test [16]: Cell Viability - LYMP2-026 (AID 989).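 Also: cells exposed to compound for 24 h at 37 °C; % is scaled to controls: 0 for no effect and ±100 for the full control effect; nearly all actives have a fitted effect of over 50% in size.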 In short, it runs like this: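 Cells are seeded at 2500 per well and held 5 hr at 37 C. Compounds are added in concentration series for 24 hr, then CellTiter-Glo reagent is applied and luminescence read.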
A short description of test [17]: Cell Viability - LYMP1-002 - Assay at 24 hr (AID 993). Also: % is scaled to controls: 0 for no effect and ±100 for the full control effect. In short, it runs like this: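 Acute toxicity is measured as concentration-dependent loss of cellular ATP in a human lymphoblastoid line (Coriell LYMP1-002) after 24 h treatment in complete medium. ATP is quantified by luciferase luminescence and AC50 derived by Hill modelling.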
A short description of test [18]: Cell Viability - LYMP1-002 - Assay at 40 hr (AID 994).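 Also: 0% = DMSO only and full inhibition = 92 µM tetraoctylammonium bromide; nearly all actives have a fitted effect of over 60% in size.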 In short, it runs like this:
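Cells are plated at 2500 per well and rested 5 hr at 37 C. Compounds are added and incubated 40 hr at 37 C. CellTiter-Glo reagent is added for 30 min at room temperature before luminescence is read.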

Test [19] addresses Endonuclease 4 (Escherichia coli (strain K12)) (UniProt P0A6C1). Description: Counterscreen for APE1 Inhibitors: qHTS Validation Assay for Inhibitors of Endonuclease IV (AID 1708). Also: % is scaled to controls: 0 for no effect and ±100 for the full control effect. In short, it runs like this:
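Conditions: 2 nM enzyme, 50 nM TAMRA/BHQ-2 substrate, pH 7.5 Tris buffer with 2 mM MgCl2, RT. Compound preincubation 15 min; readout three fluorescence reads 60 s apart, third-minus-first.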

The mark [20] stands for this setting: measured here: cell count channel max response.
Where [21] appears, read: measured here: lipid channel max response.

Where “and” joins values, the source holds several entries; their conditions need not be identical. Equal entries are not always repeated. Results filed as inconclusive are left out. Calls of active or inactive are those of the source. Unless noted, calls follow the shape of the dose curve; as a rule, active = well fitted curve in the direction sought with a large enough effect; inconclusive = small, poorly fitted or top-dose-only effect, or another doubt; inactive = no such curve, though single readings can be large; an effect the other way counts as inactive or inconclusive.

Chain of Alpha-galactosidase A (Homo sapiens) (P06280 whole entry, looked up): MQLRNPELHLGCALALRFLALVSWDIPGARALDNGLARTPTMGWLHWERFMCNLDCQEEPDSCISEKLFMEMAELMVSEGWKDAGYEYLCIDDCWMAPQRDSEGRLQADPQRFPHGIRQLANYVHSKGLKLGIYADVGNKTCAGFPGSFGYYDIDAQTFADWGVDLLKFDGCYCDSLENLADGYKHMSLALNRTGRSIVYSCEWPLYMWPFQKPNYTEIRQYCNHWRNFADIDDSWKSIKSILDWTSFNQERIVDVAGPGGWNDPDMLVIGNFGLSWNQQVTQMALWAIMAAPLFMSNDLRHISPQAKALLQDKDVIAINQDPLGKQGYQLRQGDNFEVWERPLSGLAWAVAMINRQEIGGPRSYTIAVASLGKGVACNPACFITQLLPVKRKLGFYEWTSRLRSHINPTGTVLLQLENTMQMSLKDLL

In the case of `OC[C@H]1O[C@@H](O[C@@H]2[C@@H](CO)O[C@](O)(CO)[C@H]2O)[C@H](O)[C@@H](O)[C@H]1O`, the activity change, negative = inhibition in [1] (at 57.5 µM (top of the series)) was -5.86% (inactive). Besides, the values for the max response in test [1] (setting [20]) and in [1] (setting [21]) were -20.2% and -24.3%, respectively.
As for `CN(C)CCCN1c2ccccc2CCc2ccccc21`, the molecule was called inactive in [2] and in test [3]. In addition, the activity change, negative = inhibition was -3.67% (inactive) in test [1] (at 25.7 µM (top of the series)); -1.66% (inactive) and 1.56% (inactive) in [1] (at 57.5 µM (top of the series)). Further, the max response was -3.16% and 7.78% and 14.5% in test [1] (setting [20]); -7.45% and 10.3% and 14.3% in [1] (setting [21]). Also, the Potency entry in test [4] and in test [5] was “inactive” each time.
For `OCCN1CCN(CCCN2c3ccccc3Sc3ccc(Cl)cc32)CC1`, the result in [2] and in [3] was inactive. Moreover, the activity change, negative = inhibition in [1] (at 25.7 µM (top of the series)) was -1.31% (inactive); in [1] (at 57.5 µM (top of the series)) it was 2.76% (inactive). Moreover, the max response in [1] (setting [20]) was -14.4% and -12.4%; in test [1] (setting [21]), -12.9% and -6.81%. For the same molecule, the Potency entry in test [4] and in test [5] was “inactive” each time.
On to `CC1(C)OC(=O)NC1=O`, for which the activity change, negative = inhibition in test [1] (at 25.7 µM (top of the series)) was -0.879% (inactive). The figures for the max response in [1] (setting [20]) and in [1] (setting [21]) were -12% and -11.9%, respectively.
Take `CSc1ccc2c(c1)C(N1CCN(C)CC1)Cc1ccccc1S2` (stereo unspecified): the activity change, negative = inhibition in test [1] (at 57.5 µM (top of the series)) is 1.28% (inactive) and 0.609% (inactive). Moreover, the max response is 9.1% and -20.8% in test [1] (setting [20]); 12.4% and -19.6% in test [1] (setting [21]). Also, the Potency result in test [4] and in [5] was “inactive” in each case.
For `Cc1cc(CC(=O)O)n(C)c1C(=O)c1ccc(Cl)cc1`, the Potency result in [6], in test [7], in [8], in [11], in test [12] and in test [13] was “inactive” each time. For the same molecule, the Potency result in test [14], in [16], in test [17] and in test [18] was “inactive” throughout. The outcome in test [9], in test [10] and in test [15] was inactive. Moreover, the values for the activity change, negative = inhibition in test [1] (at 25.7 µM (top of the series)) and in test [1] (at 57.5 µM (top of the series)) were -0.167% (inactive) and 7.69% (inactive), respectively. Moreover, the max response in test [1] (setting [20]) is -0.357% and 17.9%; in test [1] (setting [21]), 0.164% and 28.7%.
For `c1ccc(CN(CC2=NCCN2)c2ccccc2)cc1`, the activity change, negative = inhibition is -2.49% (inactive) in test [1] (at 25.7 µM (top of the series)) and -1.31% (inactive) in [1] (at 57.5 µM (top of the series)). The max response in [1] (setting [20]) is 2.23% and 6.19%; in test [1] (setting [21]) it was -3.05% and 6.55%.
In the case of `NCC(=O)CCC(=O)O`, the activity change, negative = inhibition in [1] (at 57.5 µM (top of the series)) was 1.06% (inactive). Moreover, the max response in test [1] (setting [20]) was determined as 6.63%; in [1] (setting [21]) it was 10.2%.
Regarding `CSc1ccc2c(c1)N(CCC1CCCCN1C)c1ccccc1S2` (stereo unspecified), the activity change, negative = inhibition in [1] (at 57.5 µM (top of the series)) is -0.301% (inactive). For the same molecule, the values for the max response in test [1] (setting [20]) and in [1] (setting [21]) were -6.02% and -4.98%, respectively. Further, the Potency result in test [4] and in test [5] was “inactive” in each case.
In the case of `Cc1ccc(C(C)C)cc2c(C)ccc1-2`, the activity change, negative = inhibition in test [1] (at 57.5 µM (top of the series)) is 7.53% (inactive). Moreover, the max response was 18.3% in test [1] (setting [20]) and 26.1% in test [1] (setting [21]).
Regarding `CC1=C(/C=C/C(C)=C/C=C/C(C)=C/C(=O)O)C(C)(C)CCC1`, in [1] (at 57.5 µM (top of the series)), the activity change, negative = inhibition was 0.149% (inactive). For the same molecule, the max response in test [1] (setting [20]) is -9.37%; in test [1] (setting [21]) it was -7.9%. Further, the Potency entry in test [4], in test [5] and in test [19] was “inactive” throughout.
With `COc1ccc2c(c1)C(=O)N(CCc1ccc(S(=O)(=O)NC(=O)NC3CCCCC3)cc1)C(=O)C2(C)C`, the activity change, negative = inhibition in test [1] (at 25.7 µM (top of the series)) was -1.13% (inactive). In addition, the results for the max response in test [1] (setting [20]) and in test [1] (setting [21]) were -22.2% and -23.3%, respectively.
With `Nc1ccc(S(=O)(=O)Nc2nccs2)cc1`, the Potency result in test [6], in test [7], in test [8], in [11], in [12] and in test [16] was “inactive” in each case. The Potency result in test [17] and in test [18] was “inactive” throughout. Moreover, the molecule was classed as inactive in test [9]. In addition, the values for the activity change, negative = inhibition in test [1] (at 25.7 µM (top of the series)) and in test [1] (at 57.5 µM (top of the series)) were 0.978% (inactive) and 7.82% (inactive), respectively. The max response in test [1] (setting [20]) was 0.0037% and 29.7%; in test [1] (setting [21]) it was 1.28% and 42.1%.
